In PubChem BioAssay (NCI) one finds growth inhibition data, which are given here for 21 compounds.

Structures are written as SMILES. The panel holds about 79,000 compounds, 15% with a hit somewhere; the sample as a whole holds those more often. Unmarked numbers belong to inactive results. The source made the active and inactive calls. Rule as the data show it: active = growth inhibition above about 70%; inactive = the rest.

Test [1] is described as follows: NCI Yeast Anticancer Drug Screen. Data for the rad50 strain (AID 155).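 Also: 0% = growth of vehicle-only cultures of the same strain.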 Particulars: S. cerevisiae rad50 strain growth inhibition; at 50.0 µM; hits give high values. The essentials:
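Vehicle-treated cultures provide the reference for the growth inhibition reported for compound-exposed, repair-deficient yeast.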

A short description of test [2]: NCI Yeast Anticancer Drug Screen. Data for the mec2-1 strain (AID 157). The following applies: S. cerevisiae mec2-1 strain, at 50.0 µM, hits give high values. The essentials: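 Using mec2-1 yeast: add compound, measure growth, express inhibition versus vehicle-treated cultures.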
The nature of test [3]: NCI Yeast Anticancer Drug Screen. Data for the sgs1 mgt1 strain (AID 161).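 Also: 0% = growth of cultures given vehicle only.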 The following applies: S. cerevisiae sgs1 mgt1 strain, at 50.0 µM, hits give high values. In outline: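 Yeast cells carrying a defined DNA-repair defect were exposed to test compounds. Growth inhibition was measured relative to vehicle-treated controls.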
Test [4] in a line: NCI Yeast Anticancer Drug Screen. Data for the cln2 rad14 strain (AID 165).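 Also: 0% = growth equal to vehicle treated cultures.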 Particulars: S. cerevisiae cln2 rad14 strain, at 50.0 µM, hits give high values. In outline:
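Yeast strain cln2 rad14, bearing defects in cell cycle control and DNA repair, serves as the test system; values reflect growth inhibition compared with vehicle.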

Test [5] is described as follows: NCI Yeast Anticancer Drug Screen. Data for the bub3 strain (AID 167). Particulars: S. cerevisiae bub3 mutant strain, at 50.0 µM, hits give high values. In outline:
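Mutant yeast screening strain plus compound; vehicle-treated cultures serve as the 0% inhibition reference.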

The nature of test [6]: NCI Yeast Anticancer Drug Screen. Data for the mlh1 rad18 strain (AID 175). The following applies: S. cerevisiae mlh1 rad18 strain growth inhibition; at 50.0 µM; hits give high values. In outline:
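Steps: expose repair-defective yeast to compound; measure growth; express inhibition against vehicle-treated controls.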

In the case of `CCOc1ccc(/C=N/NC(=O)CCCCCCCCC(=O)N/N=C/c2ccc(OCC)c(OC)c2)cc1OC`, the growth inhibition in test [1] was -25.6%; in test [2], -5.1%; in test [3] it was -27.1%; in test [4], -27.6%; in test [5], -1.45%; in test [6], -8.35%.
As to `Nc1cc(N)[nH]c(=S)n1`, the growth inhibition is 16.8% in test [1]; 10.2% in test [2]; 13.9% in test [3]; -10.9% in test [4]; -3.95% in test [5]; -2.35% in test [6].
As for `CNc1ccccc1C(=O)N/N=C/C1CCCCC1`, the growth inhibition in test [1] is 0.6%; in test [2], -2.65%; in test [3], 16.6%; in test [4], -6.85%; in test [5], 9.85%; in test [6], 8.35%.
As to `Cc1cc(C)nc(N(C)CCN2CCCCC2)c1`, the growth inhibition in test [1] was -6.5%; in test [2], -3.1%; in test [3], 3.4%; in test [4], -25.1%; in test [5] it was 5.45%; in test [6], -5.85%.
For `COc1ccc(C(=O)C2CCC(C(=O)O)C2)cc1` (stereo unspecified), the growth inhibition in test [1] was -25.4%; in test [2], -27.9%; in test [3], -5.35%; in test [4] it was -6.35%; in test [5], -21.9%; in test [6], -13.2%.
Regarding `CCCC/C=C(\C)C(C)(C#N)C(=O)OCC` (stereo unspecified), the growth inhibition in test [1] was -35.4%; in test [2] it was -0.4%; in test [3], -4.5%; in test [4], -14%; in test [5] it was -17.9%; in test [6], -3.15%.
Consider `CC(Cl)CNC(=O)Nc1cccc2c1CCCC2` (stereo unspecified), for which the growth inhibition in test [1] is 3.45%; in test [2] it was 10.2%; in test [3] it was -1.9%; in test [4], -48.6%; in test [5], -22.2%; in test [6], -1.4%.
In the case of `CC1CCC2(CC1)CC(=O)N(N1CCCCC1)C2=O` (stereo unspecified), the growth inhibition was 11.3% in test [1]; 10.8% in test [2]; 26.8% in test [3]; 17.1% in test [4]; 3.3% in test [5]; 23.9% in test [6].
For the compound `OC1OCc2cc3ccccc3cc21` (stereo unspecified), the growth inhibition is 21.4% in test [1]; -0.95% in test [2]; -8.35% in test [3]; 3.6% in test [4]; -7.8% in test [5]; 3.65% in test [6].
On to `CCc1ccccc1NC(=O)CCl`, for which the growth inhibition in test [1] was 9.15%; in test [2] it was 0.3%; in test [3], -0.35%; in test [4] it was 17.6%; in test [5], -3.1%; in test [6] it was 2.75%.
`CCCCCCCC[n+]1cccc(C#N)c1`: the growth inhibition was 12.7% in test [1]; 23.6% in test [2]; 21.4% in test [3]; 16.7% in test [4]; 36% in test [5]; 19.1% in test [6].
Regarding `CCOC(=O)C1Cc2c([nH]c(=O)[nH]c2=O)OC1c1ccc(OC)cc1` (stereo unspecified), the growth inhibition in test [1] is 26.4%; in test [2] it was 7.1%; in test [3], 6.3%; in test [4], 19.4%; in test [5], 27.1%; in test [6], 8.5%.
On to `CC1COC(c2cc3c(cc2Cl)OCO3)O1` (stereo unspecified), for which the growth inhibition in test [1] is -12.4%; in test [2], -2.4%; in test [3] it was -20.3%; in test [4], -10.9%; in test [5] it was -26.6%; in test [6], -0.4%.
With `CN1N=CSC12C(=O)N(c1ccc(Cl)cc1)C(=O)N2c1ccc(Cl)cc1` (stereo unspecified), the growth inhibition in test [1] was 18.1%; in test [2], 3.6%; in test [3] it was 11.2%; in test [4] it was 30.4%; in test [5], 51%; in test [6], 11.9%.
Take `O=C(Nc1cc(C(F)(F)F)ccc1Cl)C(=O)C(C(=O)c1ccc2ccccc2c1)C1OC(=O)c2ccccc21` (stereo unspecified): the growth inhibition in test [1] is 35%; in test [2], 24.4%; in test [3], 19.6%; in test [4], 20.3%; in test [5] it was 30.9%; in test [6] it was 55.5%.
For `Cc1cc2ccccc2c(Br)c1C`, the growth inhibition in test [1] is 5%; in test [2], 4.95%; in test [3], 26%; in test [4], -36.8%; in test [5] it was -4.35%; in test [6], 4.7%.
In the case of `O=C(NCCNCCCNC(=O)c1cc(-c2ccccc2)nc2ccccc12)c1cccc(OCc2ccccc2)c1OCc1ccccc1`, the growth inhibition in test [1] was 86.3% (active); in test [2], 90.9% (active); in test [3], 90.3% (active); in test [4], 87.5% (active); in test [5] it was 89.2% (active); in test [6], 85.8% (active).
Regarding `CC12CC1CCCC2OC(=O)c1cc([N+](=O)[O-])cc([N+](=O)[O-])c1` (stereo unspecified), the growth inhibition was 4.75% in test [1]; 2.15% in test [2]; -5.7% in test [3]; -12.7% in test [4]; -7.65% in test [5]; -0.15% in test [6].
For the compound `C[n+]1ccc2c(Br)cccc2c1`, the growth inhibition in test [1] was -1.8%; in test [2], -14.9%; in test [3], -6.45%; in test [4], -12.7%; in test [5] it was -1%; in test [6], 13.5%.
As for `CN1CCC=C(C(C)(C)O)C1`, the growth inhibition in test [1] was -3.55%; in test [2] it was -4.45%; in test [3], -15.7%; in test [4], 11.3%; in test [5], -0.6%; in test [6] it was 2.35%.
Turning to `C/C(=N\NS(=O)(=O)c1ccc(C)cc1)c1ccc[n+]([O-])n1`, the growth inhibition in test [1] was 4.9%; in test [2] it was -2.4%; in test [3], 5.8%; in test [4], 7.4%; in test [5], 6.2%; in test [6], -0.55%.
